# Results from PubChem BioAssay (Tox21).
# “And” between values parts separate entries of the source, which are not always exact repeats. Equal entries are not always repeated. Results filed as inconclusive are left out. Unmarked numbers belong to inactive results. The source made the active and inactive calls. Calls come from the whole dose curve; as a rule, active = well fitted cell-killing curve with a large enough effect in the repeat runs; inconclusive = weak or mixed curves, or effect the other way; inactive = no such curve, though single readings can be large or run the other way.
# Assay: Caspase-3/7 induction in CHO-K1 cells by small molecules, qHTS cell viability counter screen (AID 1346979); note: nearly all actives have a fitted effect of over 35% in size
# Conditions: CellTiter-Fluor fluorescence, 17 h; series mostly up to 92.4 µM; activity change, negative = cytotoxicity: at the top concentration
# Description: National Center for Advancing Translational Sciences [NCATS]
# NIH Chemical Genomics Center [NCGC]
# U.S. Environmental Protection Agency [EPA]
# National Institutes of Environmental Health Sciences [NIEHS]
# National Toxicology Program [NTP]
# U.S. Food and Drug Administration [FDA]
# Apoptosis is a process of programmed cell death and plays a central role in the development of multicellular organisms. It is a highly regulated process and induces cell death by activating caspases, which are the members of cysteine aspartic acid-specific protease (caspase) family. Caspases involved in apoptosis are classified by their mechanism of action as initiator caspases (caspase-2, -8, -9 and -10) and executioner caspases (caspase-3, -6, and -7). Inhibition of apoptosis results in number of cancers, autoimmune diseases, inflammatory diseases and viral infection. To identify small molecule compounds that induce apoptosis, a homogeneous, luminescent Caspase-Glo 3/7 assay was used. Wild type CHO-K1 cells were used to screen Tox21 libraries for identifying caspase-3/7 activity inducers. Also cytotoxicity of the compounds was tested in parallel by measuring the cell viability using CellTiter-Fluor assay system in the same wells.
# Tox21 Assay Protocol Summary:
# CHO-K1 cells were dispensed at 1,500 per well in 5uL of culture medium into white solid bottom 1536-well plates (Corning Life Sciences, Corning, NY) using a Multidrop Combi (Thermo Scientific, Waltham, MA) dispenser. The assay plates were incubated at 37 C and 5% CO2 for 5hr, and then 23nL of compounds dissolved in DMSO and positive control were transferred using a Pintool station (Wako, San Diego, CA). The assay plates were incubated at 37C and 5% CO2 for 17hr. For cytotoxicity read, after 16hr incubation at 37C, 1uL CellTiter-Fluor reagent (Promega Corporation, Madison, WI) was added to each well of the assay plates using Flying Reagent Dispenser (FRD, Aurora Discovery, San Diego, CA). After 1hr incubation at 37C and 5% CO2, the fluorescence signal was quantified using a ViewLux plate reader (PerkinElmer, Shelton, CT).
# % is set by controls: 0 for no effect and ±100 for the full control effect; potency is the fitted concentration of half-maximal effect.
Structure (SMILES),"activity change, negative = cytotoxicity",Potency
C=COCCCl,7.24%,
CCCCCCCCCBr,-1.02%,
O=C1C=CC(=O)c2ccccc21,,5.45 µM (active)
c1ccc(OCC2CO2)cc1 (stereo not given),-0.0028%,
Oc1ccc(C2(c3ccc(O)cc3)c3ccccc3-c3ccccc32)cc1,,68.6 µM (active)
CCSC(C)CC1CC(=O)C(/C(CC)=N/OC/C=C/Cl)=C(O)C1 (stereo not given),9.35% [at 42.5 µM],
N#CNC#N,1.02%,
CCCCCCCCCCCCCCC(Br)C(=O)O (stereo not given),-0.433%,
C=CC(=O)N(C)C,7.21%,
CN(C)c1ccc(N=Nc2ccccc2)cc1,,30.7 µM (active)
C=CC(=O)OCC(COC(=O)C=C)(COC(=O)C=C)COC(=O)C=C,,3.86 µM (active)
CC(C)(C)C(O)/C(=C\c1ccc(Cl)cc1Cl)n1cncn1 (stereo not given),,37.1 µM (active)
Oc1cc(Cl)c(Cl)c(Cl)c1,,65 µM (active)
COc1ccc(/C(=C/C(=O)N2CCOCC2)c2ccc(Cl)cc2)cc1OC,-10.7%,
CC(=O)c1ccc(-c2ccccc2)cc1,2.22%,
O=C(CCl)C(Cl)Cl,,6.17 µM (active)
Cc1cc(N=Nc2ccccc2C)ccc1N,,30.6 µM (active) and 61.1 µM (active)
CCOCCOC(C)=O,0.985%,
[Hg+2].[I-].[I-],,21.7 µM (active)
CC[C@H](C)[C@H]1O[C@]2(C=C[C@@H]1C)C[C@@H]1C[C@@H](C/C=C(\C)[C@@H](O[C@H]3C[C@H](OC)[C@@H](O[C@H]4C[C@H](OC)[C@@H](O)[C@H](C)O4)[C@H](C)O3)[C@@H](C)/C=C/C=C3\CO[C@@H]4[C@H](O)C(C)=C[C@@H](C(=O)O1)[C@]34O)O2,,14.4 µM (active)

Structure (SMILES),"activity change, negative = cytotoxicity",Potency
COP(N)(=S)OC,-0.297%,
ClCCN1CCOCC1,3.2%,
Cc1cccc(OP(=O)(Oc2cccc(C)c2)Oc2cccc(C)c2)c1,-1.79%,
Cc1ccc(CCl)cc1,2.31%,
CCCCCCCCCCCCCN1CC(C)OC(C)C1 (stereo not given),8.72%,
C=CCOC(N)=O,10.5%,
CCCCCCCCCCCCBr,-1.66%,
Nc1c(Oc2ccccc2)cc(O)c2c1C(=O)c1ccccc1C2=O,,26.6 µM (active)
ClCc1ccc(Cl)cc1Cl,-0.651%,
CC(C)C1CCC(Cc2ccc(Cl)cc2)C1(O)Cn1cncn1 (stereo not given),,30.3 µM (active)
CC1(C)CN=C(NN=C(/C=C/c2ccc(C(F)(F)F)cc2)/C=C/c2ccc(C(F)(F)F)cc2)NC1,,8.63 µM (active)
CC(=O)[O-].CC(=O)[O-].O.O.[Cd+2],,1.7 µM (active)
COP(=O)(CCC(=O)NCO)OC,6.09%,
ClC(Cl)=C(Cl)Cl,-1.99%,
FC(F)(F)c1cccc(C2=CCN(CCc3ccc4ccccc4c3)CC2)c1,3.04% [at 42.5 µM],
CCN(CC)C(=S)[S-].CCN(CC)C(=S)[S-].[Zn+2],,2.41 µM (active)
CCC(C)c1cc([N+](=O)[O-])cc([N+](=O)[O-])c1OC(=O)C=C(C)C (stereo not given),,43.3 µM (active)
O=C(O)C1C2CCC(O2)C1C(=O)O (stereo not given),,55.1 µM (active) and 44.5 µM (active)
O=c1c(C2CC(c3ccc(-c4ccc(Br)cc4)cc3)Cc3ccccc32)c(O)sc2ccccc12 (stereo not given),,18.8 µM (active)
BrCC(Br)c1ccccc1 (stereo not given),0.28%,
